Bioassay records as filed in PubChem.
D2 antag: HTS Assay for Allosteric Antagonists of the Human D2 Dopamine Receptor: Primary Screen for Antagonists | D(2) dopamine receptor (Homo sapiens), P14416 | HEK293 TREx D2 cells, calcium flux, dopamine EC80 | inhibition, % at 10 µM | hit rate 2% among 340,000; in the data active means inhibition above about 30%; inactive means below that, where a call was filed
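Cells plated overnight at 30 C with tetracycline; no-wash calcium dye, 30–90 min RT; 10 s baseline; compound pinned; 180 s read; EC80 dopamine added; another 180 s read.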
D2 PAM-1: HTS Assay for Positive Allosteric Modulators of the Human D2 Dopamine Receptor: Primary Screen for Potentiators. AID 485347, 2010. hit rate 0.34% among 340,000. D(2) dopamine receptor (Homo sapiens), P14416. potentiation, % at 10 µM. HEK293 T-REx D2, calcium flux, EC20 dopamine potentiation;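 active means potentiation over 3 SD above the plate norm, cut at about 30% in these data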
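Using a no-wash calcium dye in inducible, force-coupled HEK293 Trex cells expressing D2, we tracked fluorescence each second for 180 s after compound, then for 180 s after EC20 dopamine to detect augmented signalling.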
D2 ag-1: Beta-Arrestin HTS for Positive Allosteric Modulators of the Human D2 Dopamine Receptor: Agonists. DiscoveRx PathHunter D2 beta-arrestin, luminescence, 90 min; 100% = 57 uM dopamine signal. activation, % (no concentration beside the values). hit rate 0.084% among 360,000; in the data active means activation above about 40%; inconclusive means between about 15% and that limit
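Agonist mode: compounds alone added to overnight-plated D2 PathHunter cells for 90 min at 37 C, with 57 uM final dopamine (EC100) defining full response. Beta-arrestin recruitment detected by chemiluminescent reagent, read after 1 h at ambient temperature.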
D2 ag-2: HTS Assay for Allosteric Agonists of the Human D2 Dopamine Receptor: Primary Screen for Agonists | D(2) dopamine receptor (Homo sapiens), P14416 | HEK293 T-REx D2 cells, calcium flux agonist mode | activation, % at 2 µM | hit rate 0.53% among 340,000 | AID 485358, 2010;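 active means activation over 3 SD above normal in the single-dose calcium agonist read, cut at about 30% in these data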
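Agonism is scored from calcium flux in a force-coupled, inducible HEK293 cell line expressing D2, read kinetically for 180 s after compound addition against dopamine controls.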
D2 PAM-2: Beta-Arrestin HTS for Positive Allosteric Modulators of the Human D2 Dopamine Receptor: Potentiators | D(2) dopamine receptor (Homo sapiens), P14416 | DiscoveRx D2 beta-arrestin cells, luminescence, 90 min; 100% = 57 uM dopamine signal | potentiation, % (no concentration beside the values) | hit rate 0.23% among 360,000; in the data active means potentiation above about 50%; inconclusive means mostly about 30% to 49%
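PathHunter beta-arrestin assay in DiscoveRx D2 cells. Compounds were added with an EC20 of dopamine (50 nM final) for 90 min at 37 deg C. Luminescence was read 1 h after detection reagent, with 57 uM dopamine as the EC100 control.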
D3 ag: qHTS of D3 Dopamine Receptor Agonist: D3 Dopamine Receptor B-arrestin Agonist Confirmatory Assay; DiscoveRx D3 beta-arrestin cells, luminescence, 90 min; Potency, µM (highest dose often 76.9 µM), actives largely listed as activators; AID 720506, 2013; hit rate 4% among 2,300; shares compounds with D2 ag-2; further: nearly all actives have a fitted effect of over 70% in size
Target sequence (P35462 whole entry, looked up): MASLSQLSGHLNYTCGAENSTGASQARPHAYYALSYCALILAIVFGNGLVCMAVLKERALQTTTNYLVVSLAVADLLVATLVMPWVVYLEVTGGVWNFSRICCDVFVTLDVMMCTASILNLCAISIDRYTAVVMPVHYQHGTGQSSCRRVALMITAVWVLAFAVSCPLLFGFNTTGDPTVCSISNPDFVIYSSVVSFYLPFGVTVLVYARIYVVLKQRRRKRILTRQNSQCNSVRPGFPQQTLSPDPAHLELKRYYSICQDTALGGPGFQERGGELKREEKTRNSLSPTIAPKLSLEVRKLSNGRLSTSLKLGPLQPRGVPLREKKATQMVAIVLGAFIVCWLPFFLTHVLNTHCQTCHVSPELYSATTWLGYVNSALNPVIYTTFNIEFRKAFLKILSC
D2 ag-3: qHTS of D3 Dopamine Receptor Agonist: D2 Dopamine Receptor B-arrestin Agonist Counterscreen; AID 720507, 2013; Potency, µM (titrated, usually from 76.9 µM), actives largely listed as activators; DiscoveRx PathHunter D2 beta-arrestin, luminescence, 90 min; response scale: percent relative to full dopamine signal; hit rate 5.9% among 2,300; shares compounds with D2 ag-2; further: nearly all actives have a fitted effect of over 70% in size
Of the large screens only hits and unclear results are named; the others gave an inactive call (follow-up assays come after a bar, where shown). An excerpt weighted towards active compounds, which were near 2.4% of everything screened. Unless noted, the call rests on the fitted dose curve; in most records, active means well fitted activation curve with a large enough effect; inconclusive means small, poorly fitted or top-dose-only effect; inactive means flat fitted curve, though single readings scatter.

Cc1ccc2[nH]c(=O)c(CN(C(=O)c3cccc([N+](=O)[O-])c3)C(C)C)cc2c1	D2 ag-2 50 | D3 ag inactive | D2 ag-3 inactive
Cc1cc(OCC(=O)OC(C)C(=O)NC2CC2)c(C(C)C)cc1Cl (configuration not stated)	none (no result: D2 antag, D2 PAM-1, D2 ag-2)
CCCN(CCC)CCCNC(=O)CC(C(=O)N1CCc2ccccc21)n1ccnc1 (configuration not stated)	none | D3 ag inactive | D2 ag-3 inactive
CC1CCCN(CCOCCSc2ccccc2)C1 (configuration not stated)	none
COc1ccc(N2CCN(C(=O)c3cc(S(=O)(=O)N4CCC(C)CC4)cn3C)CC2)cc1	none (no result: D2 antag, D2 ag-1, D2 PAM-2)
COC(=O)C1CCN(Cc2ccc(C)cc2)CC1	D2 antag 69, D2 ag-1 inconclusive, D2 ag-2 75 | D3 ag inactive | D2 ag-3 inconclusive
O=C(c1cccs1)N1CCN(Cc2ccccn2)CC1	D2 antag 52, D2 ag-2 78 | D3 ag inconclusive | D2 ag-3 inconclusive
COc1ccccc1N1CCN(CCCNC(=O)Nc2ccccc2)CC1	D2 antag 101, D2 ag-1 inconclusive, D2 ag-2 87 | D3 ag inactive | D2 ag-3 inactive
COc1ccc(N2CCN(c3ccc(-c4nc(-c5ccccc5C)no4)cc3[N+](=O)[O-])CC2)cc1	none (no result: D2 antag, D2 ag-1, D2 ag-2, D2 PAM-2)
Cc1cccn2c(=O)cc(CSc3nnc(NC(=O)COc4ccc(F)cc4)s3)nc12	none (no result: D2 antag, D2 PAM-1, D2 ag-1, D2 PAM-2)
CN(C)c1ccc(/C=C/CNC[C@H]2O[C@@H](n3ccc(N)nc3=O)[C@H](O)[C@@H]2O)cc1	none (no result: D2 antag, D2 PAM-1, D2 ag-2, D2 PAM-2)
Cc1c(C(=O)NC2CCC(C)CC2)oc2ccccc12 (configuration not stated)	D2 ag-2 43 | D3 ag inactive | D2 ag-3 inactive
CC1CCN(CCOCCOc2ccccc2Br)CC1	none
O=C(c1c(F)cccc1F)N1CCN(CCOc2ccccc2)CC1	D2 ag-2 60 | D3 ag inconclusive | D2 ag-3 inactive
CC1CN(C)C(C)C/C1=N/Oc1ccccc1[N+](=O)[O-] (configuration not stated)	D2 ag-2 41 | D3 ag inactive | D2 ag-3 inactive
CCN(C(=O)COC(=O)c1[nH]c(C)c(C(C)=O)c1C)c1c(N)n(Cc2ccccc2)c(=O)[nH]c1=O	none
CSc1c(CC(=O)Nc2ccccc2C(F)(F)F)n(Cc2ccccc2)c2ccccc12	none | D3 ag inactive | D2 ag-3 inactive
O=C(COc1cccc(C(F)(F)F)c1)NNC(=O)Cc1ccc(S(=O)(=O)N2CCOCC2)s1	none
CCc1nn(C(C)C(=O)N2CCN(c3ccc(OC)cc3)CC2)c(=O)c2cc3occc3n12 (configuration not stated)	none
Cc1cccc(N(CC(=O)N2CCCC2)S(=O)(=O)c2ccccc2)c1	none (no result: D2 antag, D2 PAM-1, D2 ag-2)
COc1ccc(CNC(=O)CN2C(=O)CCn3nc(-c4cn(C)c5ccccc45)cc32)cc1	none (no result: D2 antag, D2 ag-1, D2 ag-2, D2 PAM-2)
CS(=O)(=O)c1ccccc1-c1nnc(-c2ccc(Cl)cc2)o1	none
O=CNc1ccccc1	none | D3 ag inactive | D2 ag-3 inactive
CCOc1ccc(Sc2cc(C(=O)NCCCOC)c3ccccc3n2)cc1	none (no result: D2 antag, D2 ag-1, D2 PAM-2)
COC(=O)c1ccc(C(=O)N2CCCC(N3CCN(c4ccccc4)CC3)C2)nc1 (configuration not stated)	D2 ag-2 43 | D3 ag inactive | D2 ag-3 inactive
COCc1ccc(-c2c(-c3ccccc3OC)sc3cc4c(cc23)OCO4)cc1	D2 antag 40 | D3 ag inactive | D2 ag-3 inactive
CCc1ccccc1NC(=O)Cn1nc2c3cc(F)ccc3n(Cc3cccc(C)c3)cc-2c1=O	none (no result: D2 antag, D2 ag-1, D2 PAM-2)
CCC(C)NC(=O)c1cc2cc(S(=O)(=O)N3CCCCC3)ccc2n1C (configuration not stated)	none (no result: D2 antag, D2 ag-1, D2 PAM-2)
CCCC(c1nnnn1CCOC)N1CCN(Cc2ccccc2)CC1 (configuration not stated)	D2 ag-2 33 | D3 ag inactive | D2 ag-3 inactive
Cc1cc(C(C)(C)C)cc(S(=O)(=O)NCCc2ccncc2)c1C	none | D3 ag inactive | D2 ag-3 inactive
O=C(c1ccccc1Cl)N1CCNCC1	none
O=C(CCc1ccccc1)NCc1nc2cccnc2n1Cc1ccc(F)cc1	none (no result: D2 antag, D2 ag-1, D2 PAM-2)
Cc1nn(-c2ccccc2)c(C)c1/C=C/C(=O)OC(C)C(=O)Nc1ncc(Cl)cc1Cl (configuration not stated)	D2 ag-2 30 | D3 ag inactive | D2 ag-3 inactive
Cc1ccc(C)c(NC(=O)CSc2nc(-c3ccccc3)cc(=O)[nH]2)c1	none (no result: D2 antag, D2 ag-1, D2 PAM-2)
CN(CCCOc1ccccc1F)Cc1ccccc1	none
COc1ccc(/C=C(\NC(=O)c2ccco2)C(=O)Nc2ccc(C(C)=O)cc2)cc1	none
O=C(CN1CCc2ccccc2C1)Nc1cccc(S(=O)(=O)N2CCCC2)c1	D2 antag 49, D2 ag-2 53 | D3 ag inconclusive | D2 ag-3 inconclusive
